Bioassay records: PubChem, National Center for Advancing Translational Sciences (NCATS)
Shown is part of a subset that was picked to be rich in hits.
CHX counter = counter-screen for Shiga toxin inhibitors: cycloheximide protein synthesis inhibition; AID 2314; cell reporter, cycloheximide protein synthesis inhibition counterscreen; actives 12% (n = 300,000); max response, %; in the data active means max response mostly above about 13%, no sharp cut-off; inactive means mostly below about 14%; further: read at 38.3 µM for the half of the compounds with a filed dose; 0% is about no effect
TbPYK inhibitor = blocks Trypanosoma brucei pyruvate kinase | Q57TT1 | TbPYK enzyme, Kinase-Glo Plus ATP luminescence, 45 min | Potency, µM (series often up to 76.8 µM), for the others: at the highest dose activity, negative = inhibition, actives largely listed as inhibitors | actives 0.12% (n = 410,000); further: potency means the concentration at half of the fitted maximal effect; on the % scale 0 is the no-effect control and ±100 the full control effect; nearly all actives have a fitted effect of over 50% in size
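Enzyme and substrate buffer are dispensed first and compound is pin-transferred. ADP at 130 uM final then starts the reaction, which runs 45 min at room temperature. Detection reagent is added for 10 min before luminescence is imaged.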
Giardia FBPA inh = Giardia lamblia aldolase inhibition. actives 0.71% (n = 290,000). A8B2U2. purified Giardia FBPA. Potency, µM (doses to about 59.6 µM), for the others: at the highest dose activity, negative = inhibition, hits mostly inhibitors; further: potency means the concentration at half of the fitted maximal effect; on the % scale 0 is the no-effect control and ±100 the full control effect; nearly all actives have a fitted effect of over 55% in size
Target sequence (A8B2U2 whole entry, looked up): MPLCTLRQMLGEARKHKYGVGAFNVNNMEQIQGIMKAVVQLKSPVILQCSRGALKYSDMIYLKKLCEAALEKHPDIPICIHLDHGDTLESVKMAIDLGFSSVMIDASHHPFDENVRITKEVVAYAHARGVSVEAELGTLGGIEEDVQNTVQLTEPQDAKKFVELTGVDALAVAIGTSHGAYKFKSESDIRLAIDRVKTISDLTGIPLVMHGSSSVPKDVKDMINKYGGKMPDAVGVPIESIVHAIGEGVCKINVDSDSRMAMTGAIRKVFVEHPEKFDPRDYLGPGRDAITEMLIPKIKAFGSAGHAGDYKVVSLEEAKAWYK
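40 nM FBPA preincubated 10 min at RT with compound (up to 57.5 uM final), then substrate plus GAPDH/TPI/NAD/arsenate coupling and diaphorase/resazurin added. Fluorescence read after 20 min at RT, 525/598 nm.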
LmPK inh = LmPK (Leishmania mexicana) enzyme inhibition. Q27686. purified LmPK, Kinase-Glo ATP luminescence, 1 h. Potency, µM (highest dose often 57.5 µM), inactives show at the highest dose activity change, negative = inhibition, usual class: inhibitors. actives 0.37% (n = 290,000). AID 1721; further: potency means the concentration at half of the fitted maximal effect; on the % scale 0 is the no-effect control and ±100 the full control effect
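Kinase-Glo luminescence read after 1 h RT reaction of 0.1 nM LmPK with 0.5 mM PEP and 0.1 mM ADP. Activity scaled between uninhibited and enzyme-free controls.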
RE007 growth inh = less growth of the S. pombe RE007 Vpr strain. Potency, µM (doses to about 92.2 µM), inactives show at the top dose activity change, negative = less growth, most hits filed as inhibitors. actives 0.21% (n = 360,000). S. pombe RE007 Vpr strain, BacTiter-Glo ATP luminescence, 24 h; active means well fitted falling curve with a large enough effect; inconclusive means small, poorly fitted or top-dose-only effect; inactive means no such curve, though single readings can be large or run the other way; further: potency means the concentration at half of the fitted maximal effect; on the % scale 0 is the no-effect control and ±100 the full control effect; nearly all actives have a fitted effect of over 50% in size
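Fission yeast strain RE007, carrying one chromosomally integrated HIV-1 vpr copy, was seeded at OD 0.01 in PMG+AL medium with 23 nL pinned compound. After 24 h at 30 °C and 99% humidity, viability was read by BacTiter-Glo luminescence.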
Shiga toxin inh = blocks Shiga toxin action in Vero cells; Vero cells, Shiga toxin protein synthesis inhibition reporter; actives 9.2% (n = 290,000); inhibition, % at 38.7 µM; AID 2315; in the data active means inhibition mostly above about 28%, no sharp cut-off; inactive means mostly below about 43%; further: 0% is about no effect
Numbers without * were called inactive. Unless noted, the call rests on the fitted dose curve; in most records, active means well fitted curve in the direction sought with a large enough effect; inconclusive means small, poorly fitted or top-dose-only effect, or another doubt; inactive means no such curve, though single readings can be large; an effect the other way counts as inactive or inconclusive.

Screening O=C(NCc1ccc(Cl)cc1)c1csc(-c2cccnc2)n1 returned CHX counter -5, TbPYK inhibitor -4%, Giardia FBPA inh 0%, LmPK inh 8%, RE007 growth inh 2% and Shiga toxin inh -10.
`Cc1ccc(C(=O)OCC(=O)c2ccc[nH]2)s1` gave CHX counter 30*, TbPYK inhibitor -3%, Giardia FBPA inh 2%, LmPK inh -10%, RE007 growth inh 3% and Shiga toxin inh 76*.
For Cc1cc(C)cc(OCC(=O)O/N=C(\N)c2ccccn2)c1 the results were CHX counter 31, TbPYK inhibitor 0%, Giardia FBPA inh 0%, LmPK inh 3%, RE007 growth inh -7% and Shiga toxin inh 68.
Screening OC[C@@H](O)[C@H](O)C(/C=N/Nc1ccccc1)=N\Nc1ccccc1 returned CHX counter 28*, TbPYK inhibitor -8%, Giardia FBPA inh -15%, LmPK inh 3%, RE007 growth inh 114% and Shiga toxin inh 18.
`O=C(Nc1nnc(S(=O)(=O)N2CCOCC2)s1)c1cccc(F)c1` gave CHX counter 20*, TbPYK inhibitor 6%, Giardia FBPA inh inconclusive, LmPK inh 3%, RE007 growth inh 1% and Shiga toxin inh 31*.
`Cc1ccc2nc(-c3ccc(NC(=O)C4CCCO4)cc3)[nH]c2c1` (centres undefined) gave CHX counter 55*, TbPYK inhibitor 0%, Giardia FBPA inh -8%, LmPK inh -25%, RE007 growth inh 8% and Shiga toxin inh 44.
N#C/C(=C/c1cccc(O)c1)C(=O)NCc1ccc(Cl)cc1 was read as CHX counter -3, TbPYK inhibitor -3%, Giardia FBPA inh -7%, LmPK inh 3%, RE007 growth inh 12% and Shiga toxin inh 12.
Screening O=C(NNC(=O)c1cccs1)c1ccccc1 returned CHX counter 28*, TbPYK inhibitor 3%, Giardia FBPA inh 4%, LmPK inh -1%, RE007 growth inh -1% and Shiga toxin inh 53*.
Cn1c(=O)cc(OCCCC(=O)Nc2ccc(F)cc2)c2ccccc21 was read as TbPYK inhibitor -3%.
Screening O=C(/C=C/Nc1ccccc1)c1ccc(Cl)cc1Cl returned CHX counter 42*, TbPYK inhibitor 0%, Giardia FBPA inh 5%, LmPK inh -12%, RE007 growth inh -24% and Shiga toxin inh 98*.
CC1Cc2cc(/C(O)=C3/C(=O)C(=O)N(CCCn4ccnc4)C3c3ccco3)ccc2O1 (centres undefined) was read as CHX counter 33*, TbPYK inhibitor 1%, Giardia FBPA inh -9%, LmPK inh 3%, RE007 growth inh -20% and Shiga toxin inh 113*.
`CC(C)c1ccc(NC(=O)CSc2nc3ncccc3[nH]2)cc1` gave CHX counter 19*, TbPYK inhibitor -16%, Giardia FBPA inh 0%, LmPK inh -1%, RE007 growth inh 6% and Shiga toxin inh 18.
For COc1cc(C(=O)NCCc2cn3ccccc3n2)cc(OC)c1OC the results were CHX counter -2, TbPYK inhibitor -7%, Giardia FBPA inh -30%, LmPK inh -9%, RE007 growth inh -1% and Shiga toxin inh -10.
For COc1ccc(C(=O)c2c[nH]c(C(=O)NCC3CCCO3)c2)cc1 (centres undefined) the results were CHX counter 21*, TbPYK inhibitor -7%, Giardia FBPA inh -2%, LmPK inh 3%, RE007 growth inh 4% and Shiga toxin inh 28.
Screening O=C(COC(=O)c1ccccc1F)NC1CCCC1 returned CHX counter 37*, TbPYK inhibitor -9%, Giardia FBPA inh -10%, LmPK inh 3%, RE007 growth inh -24% and Shiga toxin inh 36*.
`CC(=O)Nc1nonc1NC(C)=O` gave CHX counter -3, TbPYK inhibitor 2%, Giardia FBPA inh 1%, LmPK inh 2%, RE007 growth inh -9% and Shiga toxin inh -17.
`O=c1c2ccccc2sn1-c1ccc(F)cc1` gave TbPYK inhibitor 8.9µM* and RE007 growth inh 5.6µM*.
`N#Cc1c(N)c(C#N)c(-c2ccc3c(c2)OCO3)c2c1CCCC2` gave CHX counter -1, TbPYK inhibitor 3%, Giardia FBPA inh 10%, LmPK inh 1%, RE007 growth inh -2% and Shiga toxin inh 11.
Cc1cc(-c2nnc(SCc3cccnc3)o2)no1 was read as CHX counter 22, TbPYK inhibitor -5%, Giardia FBPA inh 10%, LmPK inh -4%, RE007 growth inh 8% and Shiga toxin inh 20.
`COC(=O)Cn1c(=O)c2c(nc3n2CCCN3Cc2ccccc2)n(C)c1=O` gave CHX counter -3, TbPYK inhibitor -7%, Giardia FBPA inh -11%, LmPK inh 6%, RE007 growth inh 1% and Shiga toxin inh -22.
For Cc1occc1C(=O)Nc1nccs1 the results were CHX counter 8, TbPYK inhibitor -10%, Giardia FBPA inh 4%, LmPK inh -12%, RE007 growth inh -19% and Shiga toxin inh 34.
Screening CCc1nc2c(OCc3ccc(C(F)(F)F)cc3)cccn2c1N(C=O)Cc1ccc(OC)cc1 returned TbPYK inhibitor 7% and RE007 growth inh -8%.
`COC(OC)c1ccnc(-c2ccc(OC(=O)c3cccs3)cc2)n1` gave CHX counter 26*, TbPYK inhibitor -3%, Giardia FBPA inh -6%, LmPK inh -3%, RE007 growth inh 7% and Shiga toxin inh 61*.
`CCc1nc(OCCN(C)C)c2oc3ccccc3c2n1` gave CHX counter 26*, TbPYK inhibitor 0%, Giardia FBPA inh 4%, LmPK inh -10%, RE007 growth inh 0% and Shiga toxin inh 29.
Screening CC(C)c1ccc(OCC(=O)N2CCCCCC2)c(Br)c1 returned CHX counter 25*, TbPYK inhibitor -14%, Giardia FBPA inh 10%, LmPK inh 1%, RE007 growth inh 14% and Shiga toxin inh 80*.
COC(=O)c1ccccc1OCC(=O)NC1CCCCC1 was read as CHX counter 27*, TbPYK inhibitor 7%, Giardia FBPA inh 12%, LmPK inh 2%, RE007 growth inh 4% and Shiga toxin inh 132*.
Screening COc1ccc(Nc2nc3ccccc3n3c(N)nnc23)cc1 returned TbPYK inhibitor -1%.
`CCc1nnc(SCc2ccc(OC)cc2)c2cc3sc(C)cc3n12` gave TbPYK inhibitor -14%.
Screening CCOC(=O)/C(C#N)=C/c1c(N2CCN(c3ccccc3)CC2)nc2ccccn2c1=O returned CHX counter 41*, TbPYK inhibitor 1%, Giardia FBPA inh -12%, LmPK inh 2%, RE007 growth inh 6% and Shiga toxin inh 18.
